Screening results as filed in PubChem BioAssay.
Rows were chosen to be rich in hits. Some 2.5% of all compounds tested hit in one or more screens of this group.
Cruzain Triton: blocks cruzain activity in presence of Triton detergent; P25779; purified cruzain, Z-FR-AMC fluorescence, 0.01% Triton; Potency, µM, inactives show max response, negative = inhibition, most hits filed as inhibitors; 0.43% of 200,000 active;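 also: plate controls were neutral wells for no effect and buffer without enzyme for full effect; nearly all actives have a fitted effect of over 40% in size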
Target sequence (P25779 123-467 limits assumed): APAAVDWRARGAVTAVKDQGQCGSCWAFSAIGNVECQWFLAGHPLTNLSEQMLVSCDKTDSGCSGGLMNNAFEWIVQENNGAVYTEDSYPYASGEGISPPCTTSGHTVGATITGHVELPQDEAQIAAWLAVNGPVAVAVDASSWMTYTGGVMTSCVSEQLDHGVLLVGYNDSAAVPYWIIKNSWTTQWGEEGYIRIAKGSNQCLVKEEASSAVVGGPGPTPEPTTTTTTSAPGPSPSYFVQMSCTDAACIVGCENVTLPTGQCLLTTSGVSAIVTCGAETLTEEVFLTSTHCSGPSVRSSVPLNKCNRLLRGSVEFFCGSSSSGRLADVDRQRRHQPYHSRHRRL
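Detergent-containing run (0.01% Triton X-100) in acetate buffer pH 5.5 with 5 mM DTT: enzyme at 1.5 nM final, 15 min compound preincubation at room temperature, then 2 uM Z-FR-AMC substrate. Activity taken as 60 s fluorescence increase at 360/450 nm.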
Cruzain noTriton: cruzain (T. cruzi) inhibition without detergent | P25779 | purified cruzain, Z-FR-AMC fluorescence, no detergent | Potency, µM, for inactives: max response, negative = inhibition, most hits filed as inhibitors | 2.3% of 200,000 active | AID 1476;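 also: plate controls were enzyme without inhibitor for no effect and buffer without enzyme for full effect; nearly all actives have a fitted effect of over 40% in size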
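Purified cruzain at 1.5 nM, pre-incubated 15 min with compound at room temperature in 100 mM sodium acetate pH 5.5, 5 mM DTT, 0.00005% Triton X-100. Reaction started with 2 uM Z-FR-AMC; AMC fluorescence increase over 60 s gives rate.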
Starred values were filed as active, the others as inactive; ? = inconclusive. Calls follow the shape of the dose curve; as a rule, active = well fitted curve in the direction sought with a large enough effect; inconclusive = small, poorly fitted or top-dose-only effect, or another doubt; inactive = no such curve, though single readings can be large; an effect the other way counts as inactive or inconclusive. Potency is read from the fitted curve at half-maximal effect.

SMILES | Cruzain Triton | Cruzain noTriton
CC(C)[C@H](NC(=O)OC(C)(C)C)c1nnc(S(=O)(=O)Cc2c(F)cccc2Cl)o1 | 3.5µM* | 5µM*
Cc1cccc(N2CCN(C(=O)c3ccc4nc(-c5ccco5)c(-c5ccco5)nc4c3)CC2C)c1 (centres undefined) | -2% | 2%
Cc1nc(S/C(=C/c2ccc(-c3cccc(Cl)c3)o2)C(=O)O)n[nH]1 | 3% | 25µM*
Cc1ccc(NC(=S)N(Cc2cccs2)Cc2cc3cc(C)cc(C)c3[nH]c2=O)cc1 | -4% | 25µM*
O=c1oc2ccc3ccccc3c2cc1-c1nnc(Nc2ccc(Cl)cc2Cl)s1 | 0% | 6%
Cc1ccccc1NC(=O)c1ccc(N/N=C/c2ccccc2O)c([N+](=O)[O-])c1 | 0% | 10µM*
Fc1ccc(Nc2nc(N3CCOCC3)c3ccccc3n2)cc1 | ? | 16µM*
O=C(/C=C\NCC(=O)c1ccccc1)c1ccc2ccccc2c1 | -26% | 32µM*
CC(/C=C1\SC(=O)N(CC(=O)Nc2cccc(O)c2)C1=O)=C\c1ccccc1 | -4% | 8%
CCOC(=O)c1c(Nc2ccccc2)sc(/C=C2\C=Nc3ccccc32)c1O | 5% | -27%
CCOc1cccc(-c2nnc3sc(-c4ccc(C)cc4)nn23)c1 | -3% | ?
O=C(COc1ccc(Br)cc1Br)NC(=S)Nc1cccc(CO)c1 | -9% | ?
COc1ccc(N2CCN(Cc3cc(=O)oc4cc5c(cc34)CCCC5)CC2)cc1 | 0% | 13µM*
CCOC(=O)C1=CC(OC(CC)CC)C(NC(C)=O)C(N)C1 (centres undefined) | -1% | -13%
C[C@@]1(CO)[C@H](O)CC[C@]2(C)[C@@H]1CC[C@H]1C[C@H]3C[C@]12CC[C@]3(O)COC(=O)CN | -4% | -12%
CCn1c(-c2cc(Br)cc(OC)c2O)nc2cc(S(=O)(=O)N(C)C)ccc21 | -5% | 20µM*
Cc1c(Cl)cccc1N/C(SCC(=O)N1CCCCCC1)=C(/C#N)c1nc2ccccc2s1 | -5% | 10µM*
Cc1ccc(NC(=O)CCn2c(=O)oc3ccccc32)cc1 | 1% | -3%
COc1ccc(CN(C)c2ccc(-c3nc(-c4ccccc4)no3)cc2[N+](=O)[O-])cc1 | -9% | 6%
Cc1nc2ccccc2c(=O)n1-c1ccc(NC(=O)C(F)(F)F)cc1 | -1% | 0%
Cc1ccccc1-c1cc(C(=O)Nc2nc3c(s2)CCCC3)c2ccccc2n1 | -5% | ?
O=C(Nc1ccc(F)cc1F)c1cc(-c2ccccc2O)no1 | -8% | ?
COc1cccc(Cn2cnc3c(NS(=O)(=O)c4ccc(Cl)cc4Cl)c(C)c(C)cc32)c1 | 2% | 32µM*
CCOc1ccc(-c2cn(-c3ccc(C)cc3)c(SCC(=O)Nc3ccc(C)cc3)n2)cc1 | 2% | 25µM*
CCC1(CCSC(=N)N)C(=O)NC(=O)NC1=O | 4% | 1%
SMILES | Cruzain Triton | Cruzain noTriton
COC(=O)c1ccc(CNC(=O)c2ccc(COc3ccccc3)cc2)cc1 | -2% | 10µM*
CCCCOc1ccc(S(=O)(=O)Nc2ccc(-c3ccc(N4CCCCC4)nn3)cc2)cc1 | -5% | 32µM*
N#Cc1cccc(NC(=O)N2CCCC3(CCN(S(=O)(=O)c4ccccc4)CC3)C2)c1 | 4% | -6%
CCOC(=O)N1CCc2c(sc3c2c(=O)n(-c2ccc(F)cc2)c(=O)n3CC(=O)c2ccc(Cl)cc2)C1 | -3% | -6%
CC1(C)S[C@@H]2[C@H](NC(=O)[C@@H](N)c3ccc(O)cc3)C(=O)N2[C@H]1C(=O)O | -1% | -5%
Cc1ccc(-n2nc3c(c2NC(=O)c2ccc4c(c2)OCO4)CSC3)cc1 | 0% | 16µM*
CC(/C=N/NC(=O)c1cc(-c2cccnc2)nc2c1c(C)nn2-c1ccccc1)=C\c1ccccc1 | -4% | 13µM*
O=C1c2ccccc2C(=O)C12OC(c1ccccc1)C1(C(=O)c3ccccc3C1=O)C2c1cccc([N+](=O)[O-])c1 (centres undefined) | 0% | 7.9µM*
CCN(C(=O)c1cc2cc(Br)cc(OC)c2oc1=O)c1ccccc1 | 0% | -10%
N[C@@H](Cc1ccccc1)c1nnc(SCc2ccccc2Cl)o1 | 4% | 18%
O=C(COc1cccc(Cl)c1)N1CCC(c2nc3ccccc3o2)CC1 | -6% | 8%
O=C(Nc1ccc(N2CCOCC2)cc1)c1cc2ccccc2o1 | 0% | -18%
CC(C)[C@]1(O)[C@@H](OC(=O)c2ccc[nH]2)[C@]2(O)[C@@]3(C)C[C@@]4(O)O[C@@]5([C@H](O)[C@@H](C)CC[C@]35O)[C@]2(O)[C@]41C | 2% | -3%
CCOc1ccc(OCC)c(Nc2ccc3cc(S(=O)(=O)N4CCCC4)ccc3n2)c1 | 0% | -16%
Cc1oc2ncnc(N3CCCCC3)c2c1C(=O)NCC1CCN(Cc2cccc(F)c2)CC1 | -3% | -3%
Cc1ccc(C2=NNC(c3ccc(Cl)cc3)=Nc3ccccc32)o1 | -6% | 13µM*
COc1ccc(/C=C2/SC(=S)N(n3c(C)ccc3C)C2=O)cc1 | -5% | 25µM*
CSc1ccc(Cl)c(C(=O)OCC(=O)NCc2ccco2)c1 | -22% | 3%
O=C(NC(=S)Nc1cc(-c2nc3ccccc3[nH]2)ccc1Cl)c1ccc2c(c1)OCO2 | 18µM* | 32µM*
CCC(=O)Nc1ccc(C(=O)NNC(=O)C(c2ccccc2)c2ccccc2)cc1 | -2% | ?
Cc1nc(-c2cccc(F)c2)sc1CCNC(=O)c1c(F)cccc1Cl | -9% | -18%
COc1ccc(-n2c(C)cc(C(=O)COC(=O)c3cc(NC(=O)c4cccs4)c(OC)c(OC)c3)c2C)cc1 | 1% | ?
COCCN1CN=C(Nc2nc3ccccc3o2)NC1 | 8% | -1%
O=C(CSc1nccn1Cc1ccco1)Nc1ccc(OC(F)(F)F)cc1 | -11% | 7%
O=C1c2oc3ccccc3c(=O)c2C(c2ccccc2F)N1Cc1ccc2c(c1)OCO2 (centres undefined) | -1% | -1%
SMILES | Cruzain Triton | Cruzain noTriton
COc1cc(C(=O)Nc2sc3c(c2C#N)CCCC3)c(Br)c(OC)c1OC | -3% | -11%
O=c1oc2ccccc2cc1-c1csc(Cc2nc(-c3ccc(Cl)cc3)cs2)n1 | -2% | 10µM*
Cc1cc(NC(=O)c2cc(-c3cccc(Cl)c3)on2)no1 | 5% | 20µM*
CN(C)S(=O)(=O)c1ccc2c(c1)N(CC(=O)Nc1ccc(F)cc1)C(=O)CS2 | 2% | -11%
COc1ccc(-n2nc(C(=O)c3cccs3)cc(-c3nc4ccccc4[nH]3)c2=N)cc1 | -12% | 3%
COc1ccccc1-c1noc(-c2ccc(NCCc3ccccc3)c([N+](=O)[O-])c2)n1 | -3% | 1%
c1ccc(/C(=N/Nc2nc3ccccc3s2)c2ccccn2)cc1 | 5% | -1%
Cc1c(NC(=O)Nc2cccc(C(F)(F)F)c2)sc2nc3n(c(=O)c12)CCC(C)CC3 (centres undefined) | 0% | -12%
CCOc1ccc2nc(N3CCCCCC3)sc2c1 | -1% | -6%
O=C(NCCCc1nc2ccccc2n1Cc1ccc(Cl)cc1)C1CCCCC1 | -10% | 6%
Cc1ccc(NC(=S)NC(NC(=O)C(C)(C)C)C(Cl)(Cl)Cl)c(C)c1 (centres undefined) | 4% | 10%
CCOc1ccc(Nc2sc(C(=O)c3ccc(F)cc3)c(N)c2S(=O)(=O)c2ccc(C)cc2)cc1 | -1% | -11%
O=C(O)C(Cc1ccccc1)N1C(=O)/C(=C/c2cccc3ccccc23)SC1=S (centres undefined) | 32µM* | ?
O=C(NCc1ccc(F)cc1Cl)c1ccc(CSCc2ccccc2Cl)o1 | 0% | 6%
COc1cccc(NC(=O)CSc2nnc(COc3ccc(Cl)cc3)o2)c1 | -5% | ?
Cc1ccc(NC(=O)Nc2nnc(Cc3ccc([N+](=O)[O-])cc3)s2)cc1 | 0% | -19%
